The source made the active and inactive calls. The calls were made as follows: active = hit-call score of the fitted dose curve at least 0.9, where 1 is the maximum; inactive = score below 0.9.
Assay: ATG_M_06_CIS: Attagene CIS-FACTORIAL HepG2 Assay for M06 Transcription Factor (Internal Marker) (AID 2282950)
Conditions: HepG2 Attagene CIS-FACTORIAL M06 internal marker reporter; actives raise or lower the signal
Protocol: ATG_CIS is a cell-based, multiplexed-readout assay that uses HepG2, a human liver cell line, with measurements taken at 24 hours after chemical dosing in a 24-well plate.ATG_M_06_CIS is one of 52 assay component(s) measured or calculated from the ATG_CIS assay. It is designed to make measurements of mRNA induction, a form of inducible reporter, as detected with fluorescence intensity signals by Reverse transcription polymerase chain reaction (RT-PCR) and Capillary electrophoresis technology.Data from the assay component ATG_M_06_CIS was analyzed into 1 assay endpoint. This assay endpoint, ATG_M_06_CIS, was analyzed with bidirectional fitting relative to DMSO as the negative control and baseline of activity. Using a type of inducible reporter, measures of mRNA for gain or loss-of-signal activity can be used to understand the background control at the transcription factor-level as they relate to the gene . Furthermore, this assay endpoint can be referred to as a secondary readout, because this assay has produced multiple assay endpoints where this one serves a background control function. To generalize the intended target to other relatable targets, this assay endpoint is annotated to the background measurement intended target family, where the subfamily is internal marker.
Human liver HepG2 cells are transiently transfected with multiple reporter transcription units (MRTUs) in 6-well plates using FuGene 6 reagent (Roche; 3 ml FuGene/1 mg DNA). The MRTU constructs are regulated by a cis-regulating element (promoter). […] A major difference between the CIS and TRANS system is that in CIS activities of endogenous TFs are measured, whereas the TRANS assay evaluates changes in activities of exogenous, chimeric NR-Gal4 proteins. […] At the end of 24 hour incubation, total RNA was isolated using TriZol reagent (Invitrogen). The isolated RNA is then reverse-transcribed using oligo(dT) primer and Mo-MLV reverse transcriptase (Invitrogen) with DNAse I (Ambion) treatment for 30 min. The one-tenth of the produced cDNA was amplified by PCR using Taq DNA polymerase (Invitrogen) and two reporter sequence-specific primers. The PCR products were fluorescently labeled by primer extension with 6-arboxyfluorescein (6-FAM) 5'-labeled reporter sequence-specific primer (2 min at 95 C, 20 s at 68 C and 10 min at 72 C) and these products were digested with 5U of HpaI (New England Biolabs) for 2h at 37 C. The fragments were purified using Qiaquick PCR columns (Qiagen), analyzed on an ABI 3130xL genetic analyzer (Applied Biosystems) with peak positions identified by using a set of X-rhodamine (ROX)-labeled MapMarker1000 molecular weight standards (BioVentures). The raw capillary electrophoresis data was processed using Attagraph software (Attagene).

Question: Which outcome does the source give for `N#CC(Br)(Br)C(N)=O` here?
Answer: inactive

Question: With `CCCCCCCCCCCCCN1CC(C)OC(C)C1` (stereo not given) as the compound, how does the outcome read?
Answer: inactive

Question: For `c1ccc(N=Nc2ccccc2)cc1`, which outcome is on record?
Answer: inactive

Question: For `OCCOCCO`, which outcome is on record?
Answer: inactive

Question: For `CC(C)(O)c1cnn2c(-c3ccc(F)c(-c4c(F)cccc4C#N)c3)cnc2n1`, which outcome is on record?
Answer: inactive

Question: With `CNC(=O)Oc1cccc2c1OC(C)(C)C2` as the compound, how does the outcome read?
Answer: inactive

Question: With `Brc1ccc(Oc2ccccc2)cc1` as the compound, how does the outcome read?
Answer: inactive

Question: For `CCCCC(CC)COC(=O)c1ccc(C(=O)OCC(CC)CCCC)c(C(=O)OCC(CC)CCCC)c1` (stereo not given), which outcome is on record?
Answer: inactive

Question: For `O=C(Oc1ccc(Br)cc1)N1CCN2CCC1CC2`, which outcome is on record?
Answer: inactive

Question: For `CC(C)(C)OOC(C)(C)CCC(C)(C)OOC(C)(C)C`, which outcome is on record?
Answer: inactive

Question: For `COc1cc(C=O)cc2c1[C@H](COC(N)=O)[C@]1(OC(C)=O)ON2C[C@H]2[C@@H]1N2C(C)=O`, which outcome is on record?
Answer: inactive

Question: With `CCCCCCCCOC(=O)c1ccc(C(=O)OCCCCCCCC)c(C(=O)OCCCCCCCC)c1` as the compound, how does the outcome read?
Answer: inactive

Question: For `CCCCCCCCn1sccc1=O`, which outcome is on record?
Answer: inactive

Question: Which outcome does the source give for `CCC12COCN1COC2` here?
Answer: inactive

Question: With `Nc1ccc(Cc2ccc(N)cc2)cc1` as the compound, how does the outcome read?
Answer: inactive

Question: For `[O-][Cl+]O`, which outcome is on record?
Answer: inactive

Question: For `CO[C@@H]1[C@H](OC(=O)NC(=O)CCl)CC[C@]2(CO2)[C@H]1[C@@]1(C)O[C@@H]1CC=C(C)C`, which outcome is on record?
Answer: inactive

Question: With `Clc1ccccc1Cl` as the compound, how does the outcome read?
Answer: inactive

Question: With `Nc1ccc(N=Nc2ccccc2)cc1` as the compound, how does the outcome read?
Answer: inactive

Question: Which outcome does the source give for `c1ccc(C2CO2)cc1` (stereo not given) here?
Answer: inactive

Question: Which outcome does the source give for `CCOc1cccc(C2(N3CCN(c4ccccc4)CC3)CCC(C)CC2)c1` (stereo not given) here?
Answer: inactive

Question: Which outcome does the source give for `c1ccc(NNc2ccccc2)cc1` here?
Answer: inactive

Question: Which outcome does the source give for `c1ccc2c(c1)-c1cccc3cccc-2c13` here?
Answer: inactive

Question: For `Nc1cc(Cl)cc(C(=O)O)c1Cl`, which outcome is on record?
Answer: inactive

Question: With `Cc1ccc(N)cc1` as the compound, how does the outcome read?
Answer: inactive

Question: With `Nc1ccc(Cl)cc1N` as the compound, how does the outcome read?
Answer: inactive

Question: Which outcome does the source give for `O=C(N[C@H](c1ccccc1)[C@@H]1CN2CCC1CC2)c1c(Cl)ccc(C(F)(F)F)c1Cl` here?
Answer: inactive

Question: With `CN(C)c1ccccc1` as the compound, how does the outcome read?
Answer: inactive

Question: Which outcome does the source give for `O=[N+]([O-])c1ccc(Oc2ccc(Cl)cc2Cl)cc1` here?
Answer: inactive

Question: For `Nc1ccc([N+](=O)[O-])cc1`, which outcome is on record?
Answer: inactive

Question: With `CC(O)CCO` (stereo not given) as the compound, how does the outcome read?
Answer: inactive

Question: With `Cc1ccc(N=C=O)cc1N=C=O` as the compound, how does the outcome read?
Answer: inactive

Question: Which outcome does the source give for `COC(=O)c1ccccc1N` here?
Answer: inactive

Question: For `c1ccc2c(c1)oc1ccccc12`, which outcome is on record?
Answer: inactive

Question: For `[As]#[In]`, which outcome is on record?
Answer: inactive

Question: For `CC(C)(OOC(C)(C)c1ccccc1)c1ccccc1`, which outcome is on record?
Answer: inactive

Question: For `CC(C)N(Cc1ccccc1)C(=O)C(C)(C)C`, which outcome is on record?
Answer: inactive

Question: For `CCC(C)c1ccc(O)cc1` (stereo not given), which outcome is on record?
Answer: inactive

Question: Which outcome does the source give for `N#CC(Br)Br` here?
Answer: inactive

Question: With `CCOC(=O)[C@]1(c2ccccc2)Oc2ccccc2[C@@H]1N` as the compound, how does the outcome read?
Answer: inactive

Source: PubChem BioAssay (EPA / NIEHS)
